# Compound activity deposited in PubChem BioAssay by National Center for Advancing Translational Sciences (NCATS).
# This is a sample that favours compounds with a hit; in the whole collection about 7.4% have one here.
# SNCA expr inh: SNCA gene expression inhibition; HEK-293 SNCA-luciferase knock-in, luminescence, 24 h; Potency, µM (top dose mostly 57.2 µM), for the others: at the top dose activity change, negative = inhibition, most hits filed as inhibitors; 0.17% of 140,000 active; AID 1671194;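 further: plate controls were DMSO cells for no effect and cell-free wells for full effect; nearly all actives have a fitted effect of over 45% in size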
# Luciferase inh: inhibitors of firefly (Photinus pyralis) luciferase. 2.5% of 76,000 active. AID 1347043. purified P. pyralis luciferase, luminescence, biochemical. P08659. Potency, µM (top dose mostly 115 µM), usual class: inhibitors; further: nearly all actives have a fitted effect of over 65% in size
# Target sequence (P08659 whole entry, looked up): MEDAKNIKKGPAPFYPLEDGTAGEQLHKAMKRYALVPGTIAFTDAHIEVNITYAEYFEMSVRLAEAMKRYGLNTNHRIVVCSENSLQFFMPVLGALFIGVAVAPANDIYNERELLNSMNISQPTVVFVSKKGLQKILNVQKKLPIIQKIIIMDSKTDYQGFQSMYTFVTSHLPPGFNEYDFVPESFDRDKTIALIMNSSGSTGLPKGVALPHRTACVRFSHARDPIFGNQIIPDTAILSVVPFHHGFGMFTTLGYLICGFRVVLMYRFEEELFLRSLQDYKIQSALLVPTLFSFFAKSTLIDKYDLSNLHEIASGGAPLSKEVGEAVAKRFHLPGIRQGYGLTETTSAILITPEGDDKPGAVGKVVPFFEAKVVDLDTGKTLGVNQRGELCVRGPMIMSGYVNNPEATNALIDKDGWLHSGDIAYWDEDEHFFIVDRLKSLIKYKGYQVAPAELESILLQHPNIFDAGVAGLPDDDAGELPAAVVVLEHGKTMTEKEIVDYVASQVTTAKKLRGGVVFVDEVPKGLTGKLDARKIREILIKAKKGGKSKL
#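 FLuc 10nM, D-luciferin 10uM, ATP 10uM, Mg acetate 10mM, Tris acetate pH 7.5, Tween/BSA; cpd qHTS; enzyme added last; CCD luminescence.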
# HEK293 tox: HEK 293 cell cytotoxicity | HEK 293 viability, ATP luminescence (CellTiter-Glo), 48-72 h | 6.6% of 94,000 active | Potency, µM (titrated, usually from 115 µM), without a hit: at the top dose activity change, negative = cytotoxicity, most hits filed as inhibitors; further: nearly all actives have a fitted effect of over 60% in size
#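 Cytotoxicity was scored by loss of ATP-coupled luminescence (CellTiter-Glo) in HEK 293 cells. Compound treatment ran 48 or 72 hr at 37 degree Celsius, 5% CO2, 95% humidity.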
# HEK293 viab: cell viability loss counter-screen; HEK-293-SNCA-luc viability, GF-AFC fluorescence, 24 h; Potency, µM (series often up to 57.1 µM), for the others: at the top dose activity change, negative = cytotoxicity, hits mostly cytotoxic; 0.12% of 150,000 active;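 further: 0% = DMSO-treated cells and -100% = medium-only wells without cells; nearly all actives have a fitted effect of over 30% in size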
#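 HEK-293-SNCA-luc cells (1500/well) plated 24 h, then exposed 24 h to a dilution series; GF-AFC added 30 min at 37C, fluorescence 405/540 nm; normalised to medium-only and DMSO wells, Hill fit.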
# 3T3 cytotox: kills NIH 3T3 cells; NIH 3T3 viability, CellTiter-Glo ATP luminescence, 48-72 h; 4.3% of 94,000 active; Potency, µM (top dose mostly 96.7 µM), for the others: top-dose activity change, negative = cytotoxicity, actives largely listed as inhibitors; AID 1345082; further: nearly all actives have a fitted effect of over 55% in size
#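 Cytotoxicity is measured as loss of cellular ATP: NIH 3T3 cells (400/well) are exposed to compound for 48 or 72 hr at 37 °C, then CellTiter-Glo luminescence is imaged after 10 min at room temperature.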
# NPR1 antag: human Npr1 receptor antagonism | HEK293 hNpr1 GloSensor cGMP, ANP-stimulated luminescence | Potency, µM (doses to about 46.3 µM), for inactives: top-dose activity change, negative = inhibition, hits mostly inhibitors | 1.6% of 76,000 active; calls by dose curve; further: nearly all actives have a fitted effect of over 60% in size
#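 HEK293 cells stably expressing human Npr1 and cGMP GloSensor pGS-40F, loaded 2 h with 2% GloSensor reagent, given compound 30 min at room temperature. Luminescence read before and 20 min after 0.1 nM hNppA.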
# * marks the source's active call; other numbers are inactive results; i = inactive; ? = inconclusive; nt = not tested or not shown; [ ] = another dose, or the depositor's remark. Unless noted, the call rests on the fitted dose curve; in most records, active means well fitted curve in the direction sought with a large enough effect; inconclusive means small, poorly fitted or top-dose-only effect, or another doubt; inactive means no such curve, though single readings can be large; an effect the other way counts as inactive or inconclusive. Unless noted, on the % scale 0 is the no-effect control and ±100 the full control effect; potency means the concentration at half of the fitted maximal effect.
SMILES,SNCA expr inh,Luciferase inh,HEK293 tox,HEK293 viab,3T3 cytotox,NPR1 antag
CCn1nccc1C(=O)N1CCCCC1c1noc(COc2ccc(C)cc2)n1 (stereo unspecified),6%,nt,?,11%,?,nt
CCOCC1(C)COc2ccc(C(=O)Nc3cccc(Cl)c3)cc2N1 (stereo unspecified),-35%[87.6 µM],20µM*,63µM*,?,40µM*,?
O=C(NC1CCN(Cc2cccc(-c3cccs3)c2)CC1)c1cccnc1,1%,nt,?,-4%[12.5 µM],?,nt
CC1(C(=O)N2CCN(c3ccccn3)CC2)CCc2cnc(Nc3ccccc3)nc21 (stereo unspecified),-2%[87.6 µM],i,112µM*,-23%[87.6 µM],?,-17%[70.6 µM]
COc1ccc(CN[C@@H]2C=C[C@@H](c3c(C)nn(-c4ccccc4)c3C)C2)cc1,34%[87.6 µM],?,28µM*,?,50µM*,-19%[70.6 µM]
O=C(NCCc1ccc(Cl)cc1)c1ccc2oc(-c3ccncc3)nc2c1,-2%,nt,-10%,11%,-3%,nt
O=C(NC1CCCCCC1)C1CCN(c2ccnc3ccnn23)CC1,8%[87.6 µM],nt,?,10%[87.6 µM],-50%[138 µM],nt
CN(C)C(=O)NC1CCCN(Cc2ccc(-c3cncnc3)cc2)C1 (stereo unspecified),-28%[87.6 µM],nt,?,15%[12.5 µM],-19%[138 µM],nt
COC(=O)CNC(=O)c1ccc2oc(-c3cccnc3)nc2c1,-13%,nt,-5%,3%,-23%,nt
COc1ccc(Nc2ccnc(N3CCN(C(=O)c4cccc(OC)c4)CC3)n2)cc1,-11%,nt,16µM*,-22%,25µM*,nt
COCCNC(=O)c1ccc(CC2CCN(C(=O)c3n[nH]c(=O)c4ccccc34)CC2)cc1,-20%,nt,?,2%,-17%,nt
Cc1ccc(Nc2ccnc(N3CCC(C(=O)NCC(F)(F)F)CC3)n2)cc1,19%,nt,?,6%[12.5 µM],?,nt
CCOC(=O)[C@@H]1CN(C(=O)OCC(C)C)[C@H]2c3ccc(OC)cc3O[C@@H]12,nt,nt,-27%,nt,40µM*,nt
Cc1ccc(C(=O)N2Cc3c(C(=O)NC4CC4)nn(C)c3C2)cc1F,1%,nt,0%,19%,0%,nt
C1=C(c2cc(-c3ccncc3)cn3cncc23)CCOC1,-22%[87.6 µM],i,100µM*,4%[87.6 µM],25µM*,4%[70.6 µM]
C=CC1(C)C=C2C(=O)CC3C(C)(C)CCCC3(C(=O)O)C2(O)CC1 (stereo unspecified),nt,nt,nt,-13%,nt,nt
COC(=O)[C@H]1[C@H]2C[C@H]3c4[nH]c5ccccc5c4CCN3C[C@H]2CC[C@@H]1O,-3%,nt,nt,-1%,nt,nt
CC(C)NC(=O)c1cc(-c2ccccc2F)cc2c1OCCN2Cc1cccnc1,?,i,89µM*,?,79µM*,-26%[70.6 µM]
Cc1ncc2n1C(=O)N(C1CCN(Cc3ccnn3C)CC1)C2,4%[87.6 µM],i,-1%[172 µM],-7%[87.6 µM],2%[138 µM],-7%[70.6 µM]
O=C1NC2(CCCN(C(=O)c3ccc4c(c3)OCO4)C2)COc2ccccc21 (stereo unspecified),-2%,i,40µM*,-4%,?,-27%
O=C(c1nc(-c2ccc(Cl)cc2Cl)c2ccccn12)N1CCN(c2ncccn2)CC1,11%,nt,40µM*,1%,?,nt
Cc1nn2c(c1-c1cccnc1N1CCOCC1)N(C(=O)COc1ccccc1)CCC2,12%[87.6 µM],i,1%[172 µM],2%[87.6 µM],100µM*,2%[70.6 µM]
CNC(=O)C1CCN(C(=O)c2ccc(-c3cccc(OC)c3)cc2)CC1,25%,nt,?,2%[12.5 µM],-10%,nt
COc1ccccc1C(=O)NC1CCN(Cc2cccc(-c3ccc(F)c(F)c3)c2)CC1,?,nt,?,-22%,?,nt
Cc1cc(Cl)ccc1-n1nc(C)c([C@@H]2C=C[C@@H](NC(=O)CCCC(=O)O)C2)c1C,-12%[87.6 µM],?,0%[172 µM],-6%[87.6 µM],-7%[174 µM],-2%[70.6 µM]
SMILES,SNCA expr inh,Luciferase inh,HEK293 tox,HEK293 viab,3T3 cytotox,NPR1 antag
Cc1ccccc1-c1nccn2c(C3CN(Cc4ccccc4O)C3)ncc12,2%[87.6 µM],i,89µM*,-8%[87.6 µM],100µM*,2%[70.6 µM]
COc1ccc(CNC(=O)N2CCOc3ccc(N(C)C)cc3C2)cc1,13%,nt,?,-14%,-30%,nt
Cc1csc(NC(=O)c2nc3c(o2)CCN(Cc2ccc4[nH]ccc4c2)CC3)n1,86%[87.6 µM],35µM*,100µM*,-28%[87.6 µM],?,-17%[70.6 µM]
O=C1CCN(Cc2ccncc2)CCCC(c2nc(-c3cccnc3)no2)CCN1 (stereo unspecified),5%,i,i,5%,-2%,2%
COc1cccc(-c2cn3cc(C(=O)N4CCOCC4)nc3s2)c1,13µM*,nt,-14%,?,-27%,nt
Cc1noc(C)c1[S+](=O)([O-])N1CCCN(c2ccc3nnc(C)n3n2)CC1,nt,nt,-2%,nt,-15%,nt
Cc1ccc(Nc2ccnc(N3CCC(NC(=O)N(C)C)CC3)n2)cc1,-11%[87.6 µM],nt,?,-9%[87.6 µM],45µM*,nt
COc1ccccc1Oc1ncccc1CNC(=O)c1ccccc1SC,77%,32µM*,?,4%,-16%,-3%
O=C(C1CCCN1C(=O)c1ccc(C(F)(F)F)cc1)N1CCC(c2nc3ccncc3[nH]2)C1 (stereo unspecified),22%,nt,-3%,11%,i,nt
O=C(c1ccc2nnc(-c3ccc(Cl)cc3Cl)n2c1)N1CCOCC1,22%,nt,i,3%,-7%,nt
COc1cccc(-c2cn3cc(C(=O)NCc4ccccc4F)nc3s2)c1,42%,nt,?,-12%,-25%,nt
CN(c1ccccc1)c1cc(=O)c2ccnc(-c3ccnn3C)c2o1,?,i,?,-3%[87.6 µM],35µM*,8%[70.6 µM]
O=C(NCc1ccc(Cl)cc1)c1ccc2nnc(-c3ccc(Cl)cc3Cl)n2c1,-12%,nt,?,5%,32µM*,nt
COc1ccc(OC)c(CN2CCNc3cc(Nc4ccccc4)ncc3C2)c1,8%[87.6 µM],22µM*,?,?,35µM*,-27%[70.6 µM]
COc1ccccc1Nc1ccnc(N2CCC(C(=O)NCc3cccc(C(F)(F)F)c3)CC2)n1,?,nt,?,?,32µM*,nt
COc1ccc([C@H]2C[C@@H](O)[C@@H](O)[C@@H]2NCc2cn(C)c3ccccc23)cc1,-15%[87.6 µM],i,?,?,89µM*,-24%[70.6 µM]
